Records with an inconclusive call do not appear. Where a call stands in place of a potency, no number is given. Values without a mark were called inactive. The source made the active and inactive calls. Unless noted, calls come from the whole dose curve; as a rule, active = well fitted curve in the direction sought with a large enough effect in the repeat runs; inconclusive = weak or mixed curves; inactive = no such curve, though single readings can be large; an effect the other way counts as inactive or inconclusive.
Key:
[1] = qHTS assay to identify small molecule agonists of the RXR signaling pathway - cell viability counter screen (AID 1159529);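 note: HEK 293T cells carrying an RXR-alpha UAS beta-lactamase reporter; series mostly up to about 77 µM; nearly all actives have a fitted effect of over 50% in size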
Summary of the method: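 In this parallel viability measure, GeneBLAzer RXR-alpha HEK 293T cells (2% charcoal-stripped FBS) were given a 5 hr preincubation, treated with compounds 16 hr at 37 C, and read by CellTiter-Glo luminescence.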

[2] = qHTS assay to identify small molecule antagonists of the retinoid acid receptor (RAR) signaling pathway - cell viability counter screen (AID 1159551); note: nearly all actives have a fitted effect of over 35% in size
Summary of the method: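 Following overnight attachment, C3RL4 reporter cells received DMSO-dissolved compounds and then retinol (1 uM final). Six hours later at 37 C, ATP content was measured by CellTiter-Glo luminescence.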

[3] = qHTS assay to identify small molecule antagonists of the retinoic acid receptor (RAR) signaling pathway (AID 1159552; note: nearly all actives have a fitted effect of over 50% in size)
Summary of the method: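 C3RL4 RARE-luc cells, overnight plating; retinol 1 uM final added right after compound; 6 hr 37 C; luciferase read at 30 min RT.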

[4] = qHTS assay to identify small molecule agonists of the retinoic acid receptor (RAR) signaling pathway (AID 1159553); note: potency is the fitted concentration of half-maximal effect
Summary of the method: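 Cell line C3RL4, RARE luciferase reporter. Treatment: compounds in DMSO, 6 hr, 37 C, 5% CO2, after overnight plating. Detection: luminescence, 30 min RT after reagent.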

[5] = qHTS assay to identify small molecule antagonists of the estrogen related receptor (ERR) signaling pathway from Tox21 library - cell viability counter screen (AID 1224834); note: nearly all actives have a fitted effect of over 30% in size; note: potency is the fitted concentration of half-maximal effect
Summary of the method: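 Viability readout (CellTiter-Fluor fluorescence, 30 min at 37 C) multiplexed with the ERR assay; cells treated 17.5 h at 37 C with compounds delivered in DMSO.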

[6] = target: Luciferin 4-monooxygenase (Photinus pyralis) (UniProt P08659); assay: qHTS assay to identify small molecule inhibitors of firefly luciferase (AID 1224835); note: nearly all actives have a fitted effect of over 25% in size; note: potency is the fitted concentration of half-maximal effect
Summary of the method: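 Quantitative HTS format; KM concentrations of both substrates. Purified P. pyralis FLuc activity quantified from luminescence images.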

[7] = qHTS assay to identify small molecule agonists of the constitutive androstane receptor (CAR) signaling pathway - cell viability counter screen (AID 1224836); note: nearly all actives have a fitted effect of over 45% in size; note: potency is the fitted concentration of half-maximal effect
Summary of the method: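 Using CellTiter-Fluor, viability of HepG2 cells harbouring hCAR and CYP2B6-2.2kb was measured following 23 h incubation with a 15-concentration compound series plus PK11195 (0.75 uM final).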

[8] = qHTS assay to identify small molecule antagonists of the constitutive androstane receptor (CAR) signaling pathway - cell viability counter screen (AID 1224837); note: nearly all actives have a fitted effect of over 45% in size; note: potency is the fitted concentration of half-maximal effect
Summary of the method: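 Fluorescence from CellTiter-Fluor served as the viability signal. Human hepatoma HepG2 cells stably bearing hCAR and CYP2B6-2.2kb received compound plus CITCO (50 nM final) for 23 hr.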

[9] = target: Nuclear receptor subfamily 1 group I member 3 (Homo sapiens) (UniProt Q14994); assay: qHTS assay to identify small molecule antagonists of the constitutive androstane receptor (CAR) signaling pathway (AID 1224838);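 note: HepG2 cells stably expressing hCAR with CYP2B6 luciferase reporter stimulated by CITCO; nearly all actives have a fitted effect of over 40% in size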; note: potency is the fitted concentration of half-maximal effect
Summary of the method: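 Quantitative HTS in double-stable HepG2-CYP2B6-hCAR cells. After 4 h plating, cells get compound (15 concentrations) and CITCO at 50 nM final, incubate 24 h at 37 C, then ONE-Glo luminescence is read.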

[10] = target: Nuclear receptor subfamily 1 group I member 3 (Homo sapiens) (UniProt Q14994); assay: qHTS assay to identify small molecule agonists of the constitutive androstane receptor (CAR) signaling pathway (AID 1224839); note: nearly all actives have a fitted effect of over 15% in size; note: potency is the fitted concentration of half-maximal effect
Summary of the method: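 Double-stable HepG2 cells (hCAR, CYP2B6-2.2kb) seeded 4 h before compound addition. Exposure 24 h with 0.75 uM PK11195 final. Luciferase detected by ONE-Glo.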

[11] = qHTS assay to identify small molecule antagonists of the estrogen related receptor signaling pathway with the pleiotropic PPARgamma coactivator (PGC) from Tox21 10K library - cell viability counter screen (AID 1224840; active = well fitted cell-killing curve with a large enough effect in the repeat runs, not every such curve was filed as active; note: nearly all actives have a fitted effect of over 40% in size)
Summary of the method: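 Compounds in DMSO, alongside positive and negative controls, were pinned onto PGC/ERR cells (2,000 per well). Exposure lasted 17.5 hours at 37 C, followed by a 30-minute CellTiter-Fluor incubation and fluorescence reading.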

[12] = target: Retinoic acid receptor RXR-alpha (Homo sapiens) (UniProt P19793); assay: qHTS assay to identify small molecule agonists of the RXR signaling pathway (AID 1159527; calls by dose curve; note: nearly all actives have a fitted effect of over 35% in size)
Summary of the method: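 16 hr incubation of compound-treated RXR-alpha-UAS-bla HEK 293T cells (2% charcoal-stripped FBS, 37 C) preceded a 2 hr room-temperature LiveBLAzer FRET substrate step and blue/green fluorescence measurement.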

[13] = qHTS assay to identify small molecule antagonists of the estrogen related receptor signaling pathway with the pleiotropic PPARgamma coactivator (PGC) from Tox21 10K library (AID 1224841; call rule not given here; note: actives are mostly falling curves and most rising ones were filed inactive; nearly all actives have a fitted effect of over 50% in size; note: potency is the fitted concentration of half-maximal effect)
Summary of the method: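 Compound exposure ran 18 hours at 37 C in PGC/ERR cells (2,000/well) that had first rested 6 hours in a 37 C/5% CO2 incubator. Luciferase activity was then detected with One-Glo after a 30-minute room-temperature step.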

[14] = qHTS assay to identify small molecule agonists of the estrogen related receptor signaling pathway with the pleiotropic PPARgamma coactivator (PGC) from Tox21 10K library (AID 1224842); note: nearly all actives have a fitted effect of over 15% in size; note: potency is the fitted concentration of half-maximal effect
Summary of the method: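 PGC/ERR reporter cells (NTP line) were seeded 2,000 per well, rested 6 h at 37 C/5% CO2, then pin-dosed with compounds in DMSO for 18 h at 37 C; luciferase read by One-Glo luminescence after 30 min at room temperature.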

Sequence of Luciferin 4-monooxygenase (Photinus pyralis) (P08659 whole entry, looked up): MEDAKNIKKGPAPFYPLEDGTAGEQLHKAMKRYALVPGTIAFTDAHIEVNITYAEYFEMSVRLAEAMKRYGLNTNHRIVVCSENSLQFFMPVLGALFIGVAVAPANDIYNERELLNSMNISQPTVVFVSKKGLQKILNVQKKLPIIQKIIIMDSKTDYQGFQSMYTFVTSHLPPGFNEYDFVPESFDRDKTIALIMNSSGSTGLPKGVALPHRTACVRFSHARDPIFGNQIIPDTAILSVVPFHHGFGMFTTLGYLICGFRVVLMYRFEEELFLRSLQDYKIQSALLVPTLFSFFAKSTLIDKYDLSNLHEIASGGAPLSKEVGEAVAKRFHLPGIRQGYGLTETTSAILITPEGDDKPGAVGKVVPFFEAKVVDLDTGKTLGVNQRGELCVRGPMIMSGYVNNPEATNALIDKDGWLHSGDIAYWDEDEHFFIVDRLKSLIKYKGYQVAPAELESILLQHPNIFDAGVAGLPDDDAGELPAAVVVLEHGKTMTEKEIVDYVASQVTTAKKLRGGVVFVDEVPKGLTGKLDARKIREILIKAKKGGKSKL
Sequence of Retinoic acid receptor RXR-alpha (Homo sapiens) (P19793 whole entry, looked up): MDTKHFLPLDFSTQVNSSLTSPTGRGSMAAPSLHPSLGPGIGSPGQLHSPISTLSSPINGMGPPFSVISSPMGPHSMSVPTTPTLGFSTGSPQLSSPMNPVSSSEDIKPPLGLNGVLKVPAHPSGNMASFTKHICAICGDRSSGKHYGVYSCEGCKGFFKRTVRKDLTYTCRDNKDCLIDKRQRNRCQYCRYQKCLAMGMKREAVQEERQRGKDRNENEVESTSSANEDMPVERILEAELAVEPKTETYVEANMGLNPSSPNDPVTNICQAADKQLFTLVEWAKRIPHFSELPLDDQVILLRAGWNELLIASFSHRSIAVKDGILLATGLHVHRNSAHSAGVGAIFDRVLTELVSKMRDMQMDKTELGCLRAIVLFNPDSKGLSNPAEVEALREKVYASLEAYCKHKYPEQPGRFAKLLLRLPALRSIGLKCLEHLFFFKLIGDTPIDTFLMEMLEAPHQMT
Sequence of Nuclear receptor subfamily 1 group I member 3 (Homo sapiens) (Q14994 whole entry, looked up): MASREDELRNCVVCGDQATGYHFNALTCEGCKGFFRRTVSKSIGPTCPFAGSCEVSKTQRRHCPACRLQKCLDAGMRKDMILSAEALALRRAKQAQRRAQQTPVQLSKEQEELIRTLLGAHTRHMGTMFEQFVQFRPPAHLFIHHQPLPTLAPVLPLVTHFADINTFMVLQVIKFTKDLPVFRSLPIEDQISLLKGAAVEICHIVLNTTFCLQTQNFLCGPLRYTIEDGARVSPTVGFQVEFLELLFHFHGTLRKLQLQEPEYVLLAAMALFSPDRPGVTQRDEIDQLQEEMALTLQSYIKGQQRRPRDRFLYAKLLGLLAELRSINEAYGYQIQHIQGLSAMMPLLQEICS

Row | Structure (SMILES) | Potency [1] | outcome [2] | outcome [3] | Potency [4] | Potency [5] | Potency [6] | Potency [7] | Potency [8] | Potency [9] | Potency [10] | Potency [11] | outcome [12] | Potency [13] | Potency [14]
1 | CCOc1ccc2c(c1)C(C)CC(C)(C)N2 (centres undefined) | inactive | inactive | inactive | 54.5 µM (active) | inactive | 31.7 µM (active) | inactive | inactive | inactive | 27.3 µM (active) | inactive |  |  | 
2 | CCCCCCCCCCCCCCCCC(=O)O | inactive | inactive | inactive | inactive | inactive | inactive | inactive | inactive | inactive | inactive |  | inactive |  | 
3 | CC(C)=CCCC(C)C=O (centres undefined) | inactive | inactive | inactive | inactive | inactive | inactive | inactive | inactive | inactive | inactive | inactive |  |  | 
4 | CC1(C)[C@@H]2CC[C@]3(C2)[C@@H]1C(=O)CCC3(C)C | inactive | inactive | inactive | inactive | inactive | inactive | inactive | inactive | inactive | inactive | inactive | inactive |  | 
5 | Cc1c(Cl)cccc1Nc1ccccc1C(=O)O | inactive | inactive | inactive | inactive | inactive | inactive | inactive | inactive | inactive | inactive |  |  |  | 
6 | O=c1c2ccccc2oc2ccccc12 | inactive | inactive | inactive | 27.3 µM (active) | inactive | 20 µM (active) | inactive | inactive | inactive | 24.3 µM (active) |  |  |  | 
7 | CCCCCCCCOCCCN | inactive | inactive | inactive | inactive | inactive | inactive | inactive | inactive | inactive | inactive | inactive | inactive |  | 
8 | Cc1ccc(S(=O)(=O)NC(=O)NC2CCCC2)cc1 | inactive | inactive | inactive | inactive | inactive | inactive | inactive | inactive | inactive | inactive | inactive | inactive |  | 
9 | CC(CN=Cc1ccccc1O)N=Cc1ccccc1O (centres undefined) | inactive | inactive | inactive | inactive | inactive | inactive | inactive | inactive | inactive | inactive | inactive |  |  | 
10 | CCOc1ccccc1O | inactive | inactive | inactive | inactive | inactive | inactive | inactive | inactive | inactive | inactive | inactive |  |  | 
11 | C(/C=C/C=C/Nc1ccccc1)=Nc1ccccc1 | inactive | inactive | inactive | inactive | inactive | inactive | inactive | inactive | inactive | inactive |  |  |  | 
12 | O=C(O)c1cc(C(=O)O)cc([N+](=O)[O-])c1 | inactive | inactive | inactive | inactive | inactive | inactive | inactive | inactive | inactive | inactive |  |  |  | 
13 | O=Cc1ccc([N+](=O)[O-])cc1 | inactive | inactive | inactive | 19.4 µM (active) | inactive | inactive | inactive | inactive | inactive | 61.5 µM (active) | inactive | inactive | inactive | 
14 | CCCCCCCCCCCCCCCCN | inactive | inactive | inactive | inactive | inactive | inactive | inactive | inactive | inactive | inactive | inactive | inactive |  | 
15 | C/C=C1\[C@H]2C=C(C)C[C@]1(N)c1ccc(=O)[nH]c1C2 | inactive | inactive | inactive | inactive | inactive | inactive | inactive | inactive | inactive | inactive | inactive |  |  | 
16 | CCC(=O)O[C@@H]1C[C@H]2CC[C@]1(C)C2(C)C | inactive | inactive | inactive | inactive | inactive | inactive | inactive | inactive | inactive | inactive | inactive | inactive | inactive | 
17 | CC(=O)Nc1ccn(C2COC(COC(=O)c3ccccc3)O2)c(=O)n1 (centres undefined) | inactive | inactive | inactive | inactive | inactive | inactive | inactive | inactive |  | inactive | inactive |  | inactive | inactive
18 | CC(C)C[C@H](NC(=O)[C@H](Cc1ccccc1)NC(=O)c1cnccn1)B(O)O | inactive | inactive | inactive | 0.0094 µM (active) | 0.0841 µM (active) | inactive | 0.298 µM (active) | 0.266 µM (active) | 0.0376 µM (active) | inactive |  |  | 0.0188 µM (active) | inactive
19 | O=C(Nc1ccc2c(c1)Cc1ccccc1-2)C(F)(F)F | inactive | inactive | inactive | 6.86 µM (active) | inactive | 6.33 µM (active) | inactive | inactive | inactive | 27.3 µM (active) | inactive |  |  | 
20 | [O-][n+]1ccc(Cl)cc1 | inactive | inactive | inactive | inactive | inactive | inactive | inactive | inactive | inactive | inactive | inactive |  |  | 
21 | Nc1ccc(C(=O)Oc2ccccc2)c(O)c1 | inactive | inactive | inactive | 3.35 µM (active) | inactive | 13.8 µM (active) | inactive | inactive | inactive |  | inactive |  | inactive | 13.3 µM (active)
22 | O=C1C=CCCC1 | inactive | inactive | inactive | inactive | inactive | inactive | inactive | inactive | inactive | inactive | inactive |  |  | 

From PubChem BioAssay (Tox21)
